This passage reports Potency and outcome results from PubChem BioAssay (NCATS).

Records with an inconclusive call do not appear. A call without a number means that no potency is given here. Calls of active or inactive are those of the source. Calls come from the whole dose curve; as a rule, active = well fitted curve in the direction sought with a large enough effect; inconclusive = small, poorly fitted or top-dose-only effect, or another doubt; inactive = no such curve, though single readings can be large; an effect the other way counts as inactive or inconclusive.

The first test can be described thus: Confirmatory screen NINDS Rhodamine qHTS for Zika virus inhibitors (AID 1347161). Note: nearly all actives have a fitted effect of over 60% in size. Note: potency is the fitted concentration of half-maximal effect. The note with it: purified enzyme assay, Rhodamine110 substrate fluorescence, 15 min; series mostly up to 114 µM. The gist of the method:
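Purified NS2B-NS3 protease with the NS2B hydrophilic domain joined by a flexible linker (25 nM) in 10 mM Tris-HCl pH 8.0, 0.01% Tween 20, preincubated 15 min at RT with compound; Rhodamine110 peptide substrate 1.5 µM; fluorescence change over 15 min; 4-parameter Hill fit.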
On the technique in general: qHTS replaces the single test concentration by a dilution series.
In the case of `O=S(=O)(O)c1ccc2cc(N=Nc3cc(S(=O)(=O)O)c4cccnc4c3O)ccc2c1`, the Potency is 1.39 µM (active).
Consider `c1cc(OCCN2CCCCC2)cc(-c2n[nH]c3ccc(-c4ncn[nH]4)cc23)c1`, for which the Potency entry is “inactive”.
`Cn1c(=O)c(-c2c(Cl)cccc2Cl)cc2cnc(Nc3cccc(C(=O)O)c3)nc21`: the Potency is 13.9 µM (active).

The next test in a line: Vero cells viability qHTS for Zika virus inhibitors (AID 1347167). The following applies: cytotoxicity counter-screen (Zika); series mostly up to 45.9 µM. The gist of the method: (§1)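 To flag cytotoxic protease inhibitors, viability is measured by ATP-dependent luminescence (CellTiter Glo) after cells attached overnight receive compound for 24 to 48 hours in DMEM with 4% FBS.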
On to `O=S(=O)(O)c1ccc2cc(N=Nc3cc(S(=O)(=O)O)c4cccnc4c3O)ccc2c1`, for which the compound was classed as inactive.
On the same count and under the same terms, to `N#CC1(c2cccc(C(=O)Nc3cc(Oc4ccc5nc(NC(=O)C6CC6)sc5n4)ccc3F)c2Cl)CC1` belongs “inactive”; to `c1cc(OCCN2CCCCC2)cc(-c2n[nH]c3ccc(-c4ncn[nH]4)cc23)c1`, “inactive”.

The nature of another test: HepG2 cells viability qHTS for Zika virus inhibitors (AID 1347168). The following applies: Zika counter-screen; series mostly up to 45.9 µM. The gist of the method:
as §1
For the compound `O=S(=O)(O)c1ccc2cc(N=Nc3cc(S(=O)(=O)O)c4cccnc4c3O)ccc2c1`, the outcome was inactive.
The same measure, in the same setting: the value for `N#CC1(c2cccc(C(=O)Nc3cc(Oc4ccc5nc(NC(=O)C6CC6)sc5n4)ccc3F)c2Cl)CC1` was “inactive”; that for `c1cc(OCCN2CCCCC2)cc(-c2n[nH]c3ccc(-c4ncn[nH]4)cc23)c1` was “inactive”.
